Records with an inconclusive call do not appear. Calls of active or inactive are those of the source. The call rests on the fitted dose curve; in most records, active means well fitted inhibition curve with a large enough effect; inconclusive means small, poorly fitted or top-dose-only effect; inactive means flat fitted curve, though single readings scatter.
molecular target: Luciferin 4-monooxygenase (Photinus pyralis) (UniProt P08659); assay: Biochemical firefly luciferase enzyme assay for NPC (AID 624030);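 further: purified P. pyralis luciferase at 10 nM with luciferin and ATP substrate; 0% = DMSO and -100% = full luciferase inhibition by PTC124 control; nearly all actives have a fitted effect of over 70% in size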; conditions: purified P. pyralis luciferase, luminescence, 5 min; series mostly up to 58.6 µM; activity change, negative = inhibition: at the top concentration
Procedure, shortened: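 Direct inhibition of firefly luciferase enzyme (10 nM final, 50 mM Tris Acetate) assessed by luminescence within 5 minutes. Percent activity scaled between DMSO and PTC124 positive control, with concentration-effect curves classified by fit quality and response.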

Sequence of Luciferin 4-monooxygenase (Photinus pyralis) (P08659 whole entry, looked up): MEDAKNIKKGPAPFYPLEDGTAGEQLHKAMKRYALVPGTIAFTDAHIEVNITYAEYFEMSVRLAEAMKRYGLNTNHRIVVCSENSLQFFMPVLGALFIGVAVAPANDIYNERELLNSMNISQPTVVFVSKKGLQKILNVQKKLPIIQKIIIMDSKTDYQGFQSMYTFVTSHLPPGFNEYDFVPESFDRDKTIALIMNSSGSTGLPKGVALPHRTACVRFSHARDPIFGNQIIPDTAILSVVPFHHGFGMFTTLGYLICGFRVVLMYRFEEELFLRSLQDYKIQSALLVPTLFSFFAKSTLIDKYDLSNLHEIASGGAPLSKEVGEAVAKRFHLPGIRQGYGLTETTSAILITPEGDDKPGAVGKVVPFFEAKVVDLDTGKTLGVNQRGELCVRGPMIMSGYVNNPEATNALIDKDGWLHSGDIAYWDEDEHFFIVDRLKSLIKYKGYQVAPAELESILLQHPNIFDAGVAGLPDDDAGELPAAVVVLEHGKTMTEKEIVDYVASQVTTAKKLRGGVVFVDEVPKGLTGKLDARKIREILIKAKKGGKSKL

Activity change, negative = inhibition, inactive:
CC1CC2C3CCC4=CC(=O)C=CC4(C)[C@@]3(F)C(O)CC2(C)[C@@]1(O)C(=O)CCl (some centres undefined) -4.98%
CSCCC(NC(=O)[C@H](Cc1c[nH]c2ccccc12)NC(=O)CNC(=O)[C@H](CCSC)NC(=O)[C@H](Cc1ccc(OS(=O)(=O)O)cc1)NC(=O)[C@@H](N)CC(=O)O)C(=O)N[C@@H](CC(=O)O)C(=O)N[C@@H](Cc1ccccc1)C(N)=O (some centres undefined) -12.5%
CO[C@]1(NC(=O)Cc2cccs2)C(=O)N2C(C(=O)O)=CC(COC(N)=O)S[C@H]21 (some centres undefined) -6.72%
CO/N=C(\C(=O)N[C@@H]1C(=O)N2C(C(=O)OCOC(=O)C(C)(C)C)=C(C)CS[C@H]12)c1csc(N)n1 1.8%
O=P(O)(O)OC[C@@H](O)CO -6.86%
CCCN(CC)[C@@H](CC)C(=O)Nc1c(C)cccc1C -2.8%
CCC(=O)OC1CCC2C3CCc4cc(O)ccc4C3CCC12C (centres undefined) -8.38%
Fc1ccc(C2CCNCC2COc2ccc3c(c2)OCO3)cc1 (centres undefined) 8.57%
CSCC[C@H](NC(=O)[C@@H](Cc1ccc(O[S+](=O)([O-])O)cc1)NC(=O)[C@H](N)CC(=O)O)C(=O)NCC(=O)N[C@@H](Cc1c[nH]c2ccccc12)C(=O)N[C@H](CCSC)C(=O)N[C@H](CC(=O)O)C(=O)N[C@@H](Cc1ccccc1)C(N)=O -9.06%
CC(=O)O[C@H]1C[C@@H]2CC[C@@H]3[C@H](CC[C@]4(C)[C@H](OC(C)=O)[C@@H](N5CC[N+](C)(C)CC5)C[C@@H]34)[C@@]2(C)C[C@@H]1N1CC[N+](C)(C)CC1 7.44%
CCCCCCC(O)C/C=C\CCCCCCCC(=O)O (centres undefined) -13.6%
C(=C1NCCN1)c1cccc2ccccc12 0.0122%
NC(N)=NCCCC(N)C(=O)O (centres undefined) -0.701%
C[N+](C)(C)CCOP(=O)(O)OP(=O)([O-])OCC1OC(n2ccc(N)nc2=O)[C@H](O)[C@@H]1O (some centres undefined) -4.62%
CCCCC/C=C/C/C=C/CCCCCCCC(=O)NC(C)c1ccccc1 (centres undefined) -0.61%
CC[C@H]1OC(=O)[C@H](C)[C@@H](O[C@H]2C[C@@](C)(OC)[C@@H](O)[C@H](C)O2)[C@H](C)[C@@H](O[C@@H]2O[C@H](C)C[C@H](N(C)C)[C@H]2O)[C@](C)(O)C[C@@H](C)[C@@H]2N[C@@H](COCCOC)O[C@H]([C@H]2C)[C@]1(C)O -0.0397%
CC(=O)O[C@H]1CC[C@@]2(C)C(=CCC3C2CC[C@]2(C)C(c4cccnc4)=CCC32)C1 (some centres undefined) 2.55%
CCCCCCCC(=O)CC[C@H]1[C@@H](C/C=C/CCCC(=O)OC(C)C)[C@@H](O)C[C@H]1O 2.73%
CO[C@@]1(NC(=O)CSC(F)F)C(=O)N2C(C(=O)O)=C(CSc3nnnn3CCO)CO[C@@H]21 -8.43%
